Several values for one entry are separate records, joined by “and”; a condition that tells them apart may be missing. Equal entries are not always repeated. Inconclusive results are not listed. Activity calls are given as the source filed them. Unless noted, calls come from the whole dose curve; as a rule, active = well fitted curve in the direction sought with a large enough effect; inconclusive = small, poorly fitted or top-dose-only effect, or another doubt; inactive = no such curve, though single readings can be large; an effect the other way counts as inactive or inconclusive.
Columns and labels:
[1] = Cell Viability - BJ (AID 421; calls by dose curve;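 note: potency is the fitted concentration of half-maximal effect; cells exposed to compound for 40 hours at 37 °C before readout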); conditions: BJ fibroblast viability, qHTS
Summary of the method: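 Cytotoxicity in human BJ foreskin fibroblasts is scored as loss of cellular ATP after a 40-hour exposure, measured by luciferase luminescence. Controls are DMSO and 100 uM tamoxifen.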

[2] = Cell Viability - MRC5 (AID 434; calls by dose curve;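 note: potency is the fitted concentration of half-maximal effect; potency reflects cytotoxicity seen as loss of intracellular ATP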); conditions: MRC5 lung fibroblast viability, qHTS
Summary of the method: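 Decrease in intracellular ATP, quantified by luciferase light output, reflects compound toxicity toward MRC5 cells exposed for 40 hr in complete culture medium. Concentration-response curves, scaled between DMSO and 100 uM tamoxifen, gave AC50 values.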

[3] = Cell Viability - SK-N-SH (AID 435; calls by dose curve;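 note: potency is the fitted concentration of half-maximal effect; compound exposure lasted 40 h at 37 °C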); conditions: SK-N-SH neuroblastoma cell viability qHTS
Summary of the method: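 SK-N-SH human neuroblastoma cells (1500/well) were exposed to compounds in complete medium for 40 h at 37 °C, and intracellular ATP was then measured by CellTiter-Glo luminescence. AC50 was taken from Hill fits, normalized to DMSO and 100 uM tamoxifen.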

[4] = Cell Viability - NIH 3T3 (AID 541); conditions: NIH 3T3 cell viability, qHTS; activity change, negative = cytotoxicity: at 92.2 µM (top of the series);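 note: plate controls were DMSO alone for no effect and tamoxifen positive control for full effect; nearly all actives have a fitted effect of over 25% in size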
Summary of the method: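 qHTS format; 40 hr compound exposure, 37 °C; CellTiter-Glo luminescence (cellular ATP) read-out after 20 min at RT. Decrease in ATP = cytotoxicity; AC50 from standard Hill fit.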

[5] = Cell Viability - Mesenchymal (AID 546); conditions: mesenchymal cells viability, qHTS; activity change, negative = cytotoxicity: at 91.7 µM (top of the series);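 note: cells exposed to compound for 40 hours before reading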
Summary of the method: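 In this qHTS cytotoxicity format, glomerulus-derived human mesenchymal kidney cells received compound for 40 hr, then luciferase-based ATP quantitation. Concentration-response data were fitted with the Hill equation.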

[6] = Cellular Toxicity (caspase-3) BJ (AID 658); conditions: BJ fibroblasts, luminescence, normalized: DMSO 0%, staurosporine 100%; series mostly up to 91.7 µM
Summary of the method: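 Plated BJ cells (1000/well) rested 5 hr, received compound for 16 hr at 37 °C, then Caspase-Glo 3/7 reagent for 1 hr at room temperature before luminescence reading.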

[7] = Cellular Toxicity (caspase-3) MRC-5 (AID 659); conditions: MRC-5 cells, luminescence, normalized: DMSO 0%, 10 µM staurosporine 100%; series mostly up to 91.7 µM
Summary of the method: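 Apoptosis readout in MRC-5 cells: luciferase light generated after caspase 3/7 cleaves a peptide-aminoluciferin substrate, measured post 16 hr compound incubation at 37 °C.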

[8] = Cellular Toxicity (caspase-3) Mesangial (AID 660); conditions: mesangial cells, normalized: DMSO 0%, 100 µM tamoxifen 100%; series mostly up to 91.7 µM;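 note: combined caspase 3 and 7 activity read by Caspase-Glo luminescence; cells exposed to compound for 16 h before the caspase read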
Summary of the method: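 Luminescent Caspase-Glo 3/7 readout (aminoluciferin substrate cleavage, 20 min RT) after 16 h compound exposure at 37 °C of normal human mesangial cells. Signal increase normalized between DMSO basal and 100 uM tamoxifen; Hill-equation AC50.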

[9] = Cellular Toxicity (caspase-3) Hek293 (AID 664); conditions: HEK293 caspase-3 activation, DMSO = 0%, 100 µM tamoxifen = 100%; series mostly up to 92.2 µM;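 note: cells exposed to compound for 16 h at 37 °C before readout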
Summary of the method: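 Luminescent Caspase-Glo 3/7 readout (aminoluciferin release) in HEK293 cells after 16 h compound treatment, 37 °C. Normalization: DMSO = basal, 100 uM tamoxifen = 100% stimulation. Concentration-response fitted with standard Hill equation for AC50.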

[10] = Cellular Toxicity (caspase-3) Renal Proximal Tubule (AID 667); conditions: renal proximal tubule cells, primary cells freshly taken from rat, solvent-only wells 0%, staurosporine 100%; series mostly up to 91.7 µM;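 note: cells exposed to compound for 16 hours at 37 °C before detection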
Summary of the method: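 Primary rat proximal tubule cells, 1000/well, 5 h plating at 37 °C, then compound 16 h at 37 °C. Caspase-Glo 3/7 reagent, 1 h RT, luminescence. Normalized to DMSO (basal) and 10 uM staurosporine (100%); Hill-fit AC50.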

[11] = MultiTox-Fluor Cytotoxicity Assay - LYMP1-003 - Live Cells (AID 962); conditions: LYMP1-003 lymphoblastoid cells, MultiTox-Fluor live-cell protease fluorescence; series mostly up to 92.2 µM;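 note: 0% = DMSO only and full loss = 92 µM tetraoctylammonium bromide; cytotoxic hits lower the live-cell protease signal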
Summary of the method: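 Readout: live-cell fluorescence (Ex/Em=405/510) from GF-AFC cleavage after 60 min MultiTox-Fluor reagent at room temperature. Lymphoblastoid LYMP1-003 cells, 16 hr compound treatment, 37 C. Concentration-response fitted to standard Hill equation for AC50.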

[12] = qHTS Assay for Identification of Small Molecule Inducers of Hypoxia Response (AID 2120; active = well fitted curve in the direction sought with a large enough effect in the signal ratio, with a control signal flat, not every such curve was filed as active; the % refers to the signal ratio; note: 0% is about no effect); conditions: hypoxia response reporter cells, beta-lactamase ratio readout; series mostly up to 104 µM
Summary of the method: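 Read-out: CCF4 FRET emission ratio 460nm/530nm (excitation 405nm), converted to %Activity, with AC50 fitted across a compound titration. ME-180 cells carried an HRE-driven beta-lactamase reporter; compound exposure 17 h, 37 degrees C.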

[13] = biological target: Thyroid hormone receptor beta (Homo sapiens) (UniProt P10828); assay: qHTS assay for small molecule agonists of thyroid hormone receptor beta signaling (AID 588545; calls by dose curve;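 note: 0% = DMSO only and 100% = 10 nM T3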); conditions: TR-UAS-bla GripTite HEK 293, beta-lactamase ratio, agonist mode, 18 h, percent of T3 response, DMSO as zero; series mostly up to 76.7 µM
Chain of Thyroid hormone receptor beta (Homo sapiens) (P10828 whole entry, looked up): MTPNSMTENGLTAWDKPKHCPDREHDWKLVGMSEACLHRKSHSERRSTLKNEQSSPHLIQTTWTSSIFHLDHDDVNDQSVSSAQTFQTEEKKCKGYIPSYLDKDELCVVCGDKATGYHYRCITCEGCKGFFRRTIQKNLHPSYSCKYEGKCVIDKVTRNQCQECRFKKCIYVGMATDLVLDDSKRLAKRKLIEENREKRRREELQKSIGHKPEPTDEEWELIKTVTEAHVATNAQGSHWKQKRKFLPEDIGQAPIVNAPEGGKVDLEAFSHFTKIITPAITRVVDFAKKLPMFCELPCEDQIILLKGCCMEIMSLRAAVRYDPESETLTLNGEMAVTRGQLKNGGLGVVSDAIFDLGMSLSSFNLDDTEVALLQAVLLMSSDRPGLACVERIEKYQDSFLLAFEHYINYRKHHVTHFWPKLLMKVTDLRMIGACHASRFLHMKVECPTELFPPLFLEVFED
Summary of the method: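 TR-UAS-bla-GripTite HEK 293 cells in medium with 2% charcoal/dextran FBS, 0.1 mM NEAA and 1 mM sodium pyruvate were treated with titrated compounds for 18 hrs at 37 C. Beta-lactamase reporter was read with CCF4 dye (ex 405, em 460/530 nm); EC50 from Hill fits.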

[14] = qHTS assay for small molecule antagonists of retinoid X receptor alpha signaling (AID 588546; active = well fitted inhibition curve with a large enough effect in the signal ratio, with a control signal flat, not every such curve was filed as active; the % refers to the signal ratio;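 note: cells stimulated with 9-cis-retinoic acid as agonist; % is set by controls: 0 for no effect and ±100 for the full control effect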); conditions: HEK293T RXRa-UAS-bla, beta-lactamase ratio, antagonist mode; measured here: W530 green channel, cytotoxicity proxy
Summary of the method: (§1)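 Beta-lactamase reporter inhibition, read as CCF4 fluorescence ratio (ex 405, em 460/530 nm) after 2 h at RT. HEK293T UAS-bla cells, 2500/well, were stimulated with 9-cis-RA at 500 or 100 nM final alongside test compound for 18 h at 37 C.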

[15] = biological target: Retinoic acid receptor RXR-alpha (Homo sapiens) (UniProt P19793); assay: as above; conditions: HEK293T RXRa-UAS-bla, beta-lactamase ratio, antagonist mode
Chain of Retinoic acid receptor RXR-alpha (Homo sapiens) (P19793 whole entry, looked up): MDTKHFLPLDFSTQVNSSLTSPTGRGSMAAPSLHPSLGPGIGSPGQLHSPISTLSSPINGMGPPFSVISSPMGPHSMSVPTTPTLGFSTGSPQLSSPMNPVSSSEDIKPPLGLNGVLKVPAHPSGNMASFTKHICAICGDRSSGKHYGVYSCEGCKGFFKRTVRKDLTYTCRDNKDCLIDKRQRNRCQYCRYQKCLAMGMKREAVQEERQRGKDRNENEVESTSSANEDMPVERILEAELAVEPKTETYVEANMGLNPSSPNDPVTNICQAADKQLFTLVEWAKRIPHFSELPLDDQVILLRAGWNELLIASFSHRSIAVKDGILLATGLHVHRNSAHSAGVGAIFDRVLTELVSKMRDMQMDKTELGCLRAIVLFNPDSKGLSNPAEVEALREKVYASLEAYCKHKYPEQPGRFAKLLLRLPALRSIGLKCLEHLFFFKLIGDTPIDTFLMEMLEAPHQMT
Summary of the method: as §1

[16] = qHTS assay for environmental chemicals that activate the Aryl hydrocarbon Receptor (AhR) signaling pathway (AID 651777); conditions: 1A2-DRE human hepatoma cells, luciferase, 24 h; activation: stronger effect = higher value; note: % of control where 0% means no effect; nearly all actives have a fitted effect of over 15% in size
Summary of the method: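 Quantitative HTS in stably transfected human liver-derived cells whose luciferase gene sits downstream of the CYP1A2 promoter and dioxin response element. After 24 hr exposure at 37 C, One-Glo luminescence was measured.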

[17] = biological target: Peroxisome proliferator-activated receptor alpha (Homo sapiens) (UniProt Q07869); assay: qHTS assay for small molecule agonists of the peroxisome proliferator-activated receptor alpha (PPARalpha) signaling pathway (AID 651778); conditions: PathHunter PPARalpha complementation, chemiluminescence, 6 h; max response: stronger effect = higher value; note: % of control where 0% means no effect
Chain of Peroxisome proliferator-activated receptor alpha (Homo sapiens) (Q07869 whole entry, looked up): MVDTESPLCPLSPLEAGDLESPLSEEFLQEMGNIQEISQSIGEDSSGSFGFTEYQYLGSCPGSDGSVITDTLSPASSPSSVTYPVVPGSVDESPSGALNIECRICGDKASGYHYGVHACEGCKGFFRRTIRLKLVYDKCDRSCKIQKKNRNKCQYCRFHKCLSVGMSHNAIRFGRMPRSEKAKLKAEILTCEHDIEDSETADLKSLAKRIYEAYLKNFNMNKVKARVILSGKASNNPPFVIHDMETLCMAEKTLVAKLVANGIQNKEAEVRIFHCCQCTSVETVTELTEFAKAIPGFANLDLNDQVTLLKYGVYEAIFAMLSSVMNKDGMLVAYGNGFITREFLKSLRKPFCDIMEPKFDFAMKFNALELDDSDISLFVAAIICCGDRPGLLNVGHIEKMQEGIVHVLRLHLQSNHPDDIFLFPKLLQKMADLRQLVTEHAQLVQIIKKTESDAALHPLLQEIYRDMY
Summary of the method: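 Cells plated at 2,000/well and held overnight at 37 C, 5% CO2, then compound added by pin tool for 6 hr; after PathHunter detection reagent and 60 min at room temperature, chemiluminescence from enzyme complementation was read.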

[18] = qHTS assay for small molecule agonists of the antioxidant response element (ARE) signaling pathway measured by Nrf2-dependant transcriptional activity (AID 720636; active = well fitted curve in the direction sought with a large enough effect in the repeat runs; an effect the other way counts as inactive or inconclusive; note: % of control where 0% means no effect); conditions: ARE-luc HepG2, Nrf2 luciferase reporter, 16 h; series mostly up to 92.4 µM
Summary of the method: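 Quantitative HTS format in HepG2 cells stably expressing an ARE-luciferase reporter; 16 hr compound treatment at 37 C, luciferase signal detected with ONE-Glo.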

[19] = qHTS assay for small molecule agonists of the antioxidant response element (ARE) signaling pathway measured by Nrf2-dependant transcriptional activity - cell viability counter screen (AID 720653; active = well fitted curve in the direction sought with a large enough effect in the repeat runs; an effect the other way counts as inactive or inconclusive; note: % is set by controls: 0 for no effect and ±100 for the full control effect); conditions: ARE-bla HepG2 viability, CellTiter-Glo ATP luminescence, 16 h; max response: stronger effect = lower value
Summary of the method: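 ARE-bla HepG2 cells (2,000/well) rested 5 hrs at 37C/5% CO2, then exposed to compounds in DMSO for 16 hrs. Viability was read in the same wells as intracellular ATP by luminescence, 30 min at room temperature after reagent addition.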

[20] = qHTS assay for cell viability of HEK293 cells (AID 743288); conditions: ATP luminescence (CellTiter-Glo), 18 h; max response: stronger effect = lower value; note: % is set by controls: 0 for no effect and ±100 for the full control effect; nearly all actives have a fitted effect of over 50% in size
Summary of the method: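 After 18 h compound exposure at 37 C, parental HEK293 cells (2,000/well) are lysed with CellTiter-Glo and luminescence is read following 30 min at room temperature.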

C/C=C\c1ccc(OC)cc1
inactive: Potency [1] > 92 µM | Potency [2] > 92 µM | Potency [3] > 92 µM | Potency [4] | activity change, negative = cytotoxicity [5] -1.47% | outcome [6] | outcome [7] | outcome [8] | outcome [9] | outcome [10] | Potency [11] | outcome [12] | outcome [13] | max response [15] 3.92% | activation [16] -0.657% | max response [17] -5.71% | Potency [18] | max response [19] -0.534% | max response [20] 8.66%
1.79%: max response [14]

CCC(C)c1ccccc1O (stereo not given)
inactive: Potency [1] > 92 µM | Potency [2] > 92 µM | Potency [3] > 92 µM | Potency [4] | activity change, negative = cytotoxicity [5] 1.63% and 2.6% | outcome [6] | outcome [7] | outcome [8] | outcome [9] | outcome [10] | Potency [11] | outcome [12] | outcome [13] | max response [15] 0.496% and -0.838% and 1.78% | activation [16] -0.0817% and -0.418% and 0.519% | max response [17] 4.33% and -1.41% and -1.75% | Potency [18] | max response [19] 15.2% and -6.24% and -8.74% | max response [20] 12.6% and 1.15% and -2.8%
-6.22% and -6.2% and -6.14%: max response [14]

COC(=O)c1ccc(C=O)cc1
-1.3% and -26.3%: max response [14]
inactive: Potency [1] > 92 µM | Potency [2] > 92 µM | Potency [3] > 92 µM | activity change, negative = cytotoxicity [5] -7.99% | outcome [6] | outcome [7] | outcome [8] | outcome [9] | outcome [10] | Potency [11] | outcome [12] | outcome [13] | max response [15] 21.2% and -1.21% | activation [16] 1.65% and -0.822% | max response [17] -7.41% and -4.28% | Potency [18] | max response [19] -1.73% and -0.32% | max response [20] -15.6% and -6.77%
active: activity change, negative = cytotoxicity [4] -110%

From PubChem BioAssay (NCATS)
